Some test systems named below: SR leukemia; RPMI-8226 leukemia; OVCAR-8 ovarian; OVCAR-5 ovarian; OVCAR-4 ovarian; SK-OV-3 ovarian; IGROV1 ovarian; OVCAR-3 ovarian; HS 578T breast; NCI/ADR-RES ovarian; T-47D breast; BT-549 breast; MDA-MB-435 melanoma; SW-620 colon; MCF7 breast; HCT-116 colon; HCC-2998 colon; KM12 colon.
Holding throughout (test): NCI-60 one-dose screen, 48 h (100 = growth as untreated, 0 = no growth, -100 = all killed)
Common to all, as to conditions: 10 µM unless noted

Each structure is given as a SMILES string. This is part of a sample that, as a whole, favours compounds with a hit. Of some 83,000 tested, about 20% had one in any assay.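 Note: values are percent growth. 100 is the growth of untreated cells, values between 100 and 0 indicate rising inhibition; between -100 and 0 indicates cell death.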 Values without a mark were called inactive. Activity calls are given as the source filed them. How the source made its calls: active means growth percent below 10; inactive means the rest.

Our source for the growth values is PubChem BioAssay (NCI).

Regarding `O=[N+]([O-])c1ccccc1C(O)Cc1ccc2ccccc2n1` (centres undefined), the growth in the test with SR leukemia is 95.6%; in the test with RPMI-8226 leukemia, 95.1%; with OVCAR-8 ovarian it was 97.2%; in the test with OVCAR-5 ovarian, 91.1%; in the test with OVCAR-4 ovarian, 92.8%; in the test on SK-OV-3 ovarian it was 84.9%. Also, the growth with IGROV1 ovarian is 80.5%; in the test on OVCAR-3 ovarian it was 93.2%; with HS 578T breast, 98.9%; in the test with NCI/ADR-RES ovarian, 93%; in the test on T-47D breast, 88.6%; with BT-549 breast it was 109%. Moreover, the growth in the test on MDA-MB-435 melanoma is 103%; in the test with SW-620 colon it was 96.7%; with MCF7 breast, 83.2%; with HCT-116 colon, 93%; with HCC-2998 colon, 114%; in the test on KM12 colon, 87.6%.

In the case of `O=c1[nH]c(NCc2nnnn2-c2ccc(Br)cc2)nc2sc3c(c12)CCCC3`, the growth was 86.3% in the test with SR leukemia; 87.3% in the test with RPMI-8226 leukemia; 81.4% in the test on OVCAR-8 ovarian; 100% with OVCAR-5 ovarian; 95.2% in the test with OVCAR-4 ovarian; 90.6% in the test on SK-OV-3 ovarian. Besides, the growth in the test on IGROV1 ovarian is 104%; in the test on OVCAR-3 ovarian, 97.8%; in the test on HS 578T breast, 100%; in the test with NCI/ADR-RES ovarian, 103%; with T-47D breast it was 74.3%; with BT-549 breast, 104%. The growth in the test with MDA-MB-435 melanoma was 97.4%; with SW-620 colon, 93.7%; with MCF7 breast, 92%; in the test with HCT-116 colon, 81.2%; in the test on HCC-2998 colon it was 110%; with KM12 colon, 96.1%.

Consider `CCCCCCCCN(CCCCCCCC)C(=N)c1ccnc2ccccc12`, for which the growth in the test on SR leukemia was -56.6% (active); in the test with RPMI-8226 leukemia, -47.7% (active); with OVCAR-8 ovarian, -66.1% (active); in the test with OVCAR-5 ovarian, -57.2% (active); with OVCAR-4 ovarian, -67.1% (active); in the test on SK-OV-3 ovarian, -27.8% (active). For the same compound, the growth is -66.5% (active) with IGROV1 ovarian; -93% (active) with OVCAR-3 ovarian; -32% (active) in the test on HS 578T breast; -72.5% (active) with NCI/ADR-RES ovarian; -62.9% (active) in the test on T-47D breast; 66.2% in the test on BT-549 breast. Further, the growth in the test on MDA-MB-435 melanoma is -82.3% (active); in the test with SW-620 colon it was -68.1% (active); in the test with MCF7 breast, -74.6% (active); in the test on HCT-116 colon it was -92.3% (active); in the test with HCC-2998 colon, -84.1% (active); in the test with KM12 colon, -82.7% (active).

On to `CN(C)CCN1C(=O)c2cccc3c(-c4ccc(-c5nc6c7ccccc7c7ccccc7c6[nH]5)cc4)ccc(c23)C1=O`, for which the growth with SR leukemia was 38.6%; with RPMI-8226 leukemia, 54.9%; in the test on OVCAR-8 ovarian it was 52%; in the test on OVCAR-5 ovarian, 123%; in the test with OVCAR-4 ovarian, -2.99% (active); in the test with SK-OV-3 ovarian, 109%. Also, the growth in the test on IGROV1 ovarian is 96.3%; with OVCAR-3 ovarian, 117%; in the test with HS 578T breast, 117%; in the test on NCI/ADR-RES ovarian, 88.1%; in the test with T-47D breast it was 86.7%; with BT-549 breast it was 104%. The growth in the test on MDA-MB-435 melanoma is 114%; in the test with SW-620 colon it was 86%; in the test on MCF7 breast, 36.2%; in the test on HCT-116 colon it was 65.1%; in the test on HCC-2998 colon it was 104%; with KM12 colon it was 75.8%.

`CCN(CC)CCOC(=O)N1c2ccccc2Sc2ccccc21`: the growth in the test on SR leukemia was 98.6%; with RPMI-8226 leukemia, 85.6%; in the test on OVCAR-8 ovarian, 101%; in the test on OVCAR-5 ovarian it was 101%; in the test with OVCAR-4 ovarian it was 101%; in the test on SK-OV-3 ovarian, 98%. For the same compound, the growth with IGROV1 ovarian was 94.1%; in the test with OVCAR-3 ovarian, 107%; with HS 578T breast, 91.7%; in the test on NCI/ADR-RES ovarian, 96.1%; in the test with T-47D breast, 94%; in the test on BT-549 breast, 92.1%. For the same compound, the growth with MDA-MB-435 melanoma was 98.7%; in the test on SW-620 colon it was 94.4%; in the test on MCF7 breast it was 99.5%; in the test with HCT-116 colon it was 81.7%; with HCC-2998 colon, 102%; in the test on KM12 colon it was 99.3%.

For the compound `CCc1c(C(=O)N[C@@H]2c3cc(Cl)ccc3CC[C@@H]2O)[nH]c(C)c1C(C)=O`, the growth in the test on SR leukemia is 52.5%; in the test with RPMI-8226 leukemia, 59.7%; with OVCAR-8 ovarian, 71.4%; in the test on OVCAR-5 ovarian it was 97.9%; with OVCAR-4 ovarian, 95.9%; with SK-OV-3 ovarian it was 74.4%. The growth with IGROV1 ovarian was 59%; in the test with OVCAR-3 ovarian it was 81.8%; with HS 578T breast it was 77.5%; with NCI/ADR-RES ovarian it was 82.7%; in the test on T-47D breast, 70.4%; in the test on BT-549 breast it was 80.7%. For the same compound, the growth in the test with MDA-MB-435 melanoma is 97.4%; in the test on SW-620 colon, 90.1%; with MCF7 breast it was 85.3%; with HCT-116 colon, 51%; with HCC-2998 colon it was 95.4%; with KM12 colon, 71.6%.

As for `COc1cc(/C=C/c2nc(Nc3ccc(S(=O)(=O)Nc4cc(C)on4)cc3)c3ccccc3n2)ccc1O`, the growth was 19.4% with SR leukemia; 72.9% in the test on RPMI-8226 leukemia; 73.5% in the test on OVCAR-8 ovarian; 88.7% with OVCAR-5 ovarian; 91% with OVCAR-4 ovarian; 86% in the test on SK-OV-3 ovarian. Moreover, the growth in the test on IGROV1 ovarian is 59.5%; with OVCAR-3 ovarian, 65.2%; with HS 578T breast, 78.5%; in the test on NCI/ADR-RES ovarian, 51%; in the test on T-47D breast, 58.4%; in the test with BT-549 breast it was 107%. The growth is -44.1% (active) in the test with MDA-MB-435 melanoma; 39.1% with SW-620 colon; 30.7% in the test on MCF7 breast; 54.6% in the test on HCT-116 colon; 81.9% in the test with HCC-2998 colon; 31.8% in the test on KM12 colon.

Regarding `CCOC(=O)C(O)C(O)(c1ccccc1)c1ccccc1` (centres undefined), the growth was 95% in the test on SR leukemia; 106% with RPMI-8226 leukemia; 108% in the test with OVCAR-8 ovarian; 90.4% in the test on OVCAR-5 ovarian; 111% in the test with OVCAR-4 ovarian; 97% in the test on SK-OV-3 ovarian. For the same compound, the growth was 100% with IGROV1 ovarian; 108% with OVCAR-3 ovarian; 108% in the test on HS 578T breast; 102% in the test on NCI/ADR-RES ovarian; 93.6% in the test with T-47D breast; 103% in the test with BT-549 breast. Besides, the growth in the test with MDA-MB-435 melanoma was 111%; in the test with SW-620 colon, 109%; in the test on MCF7 breast, 93.5%; in the test with HCT-116 colon, 105%; with HCC-2998 colon, 99.9%; with KM12 colon, 101%.
